An excerpt weighted towards active compounds, which were near 1.6% of everything screened.
KCNQ2 inh = KCNQ2 (rat) channel inhibition. O88943. AID 2156. B-score at 10 µM. hit rate 1.1% among 310,000. CHO-K1 KCNQ2, FluxOR thallium flux, 20 min; hits give low values;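 active = fluorescence ratio B-score at most minus 3 library SDs, with starting brightness B-score within 2 library SDs, cut at about -5.5 in these data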
Target sequence (O88943 whole entry, looked up): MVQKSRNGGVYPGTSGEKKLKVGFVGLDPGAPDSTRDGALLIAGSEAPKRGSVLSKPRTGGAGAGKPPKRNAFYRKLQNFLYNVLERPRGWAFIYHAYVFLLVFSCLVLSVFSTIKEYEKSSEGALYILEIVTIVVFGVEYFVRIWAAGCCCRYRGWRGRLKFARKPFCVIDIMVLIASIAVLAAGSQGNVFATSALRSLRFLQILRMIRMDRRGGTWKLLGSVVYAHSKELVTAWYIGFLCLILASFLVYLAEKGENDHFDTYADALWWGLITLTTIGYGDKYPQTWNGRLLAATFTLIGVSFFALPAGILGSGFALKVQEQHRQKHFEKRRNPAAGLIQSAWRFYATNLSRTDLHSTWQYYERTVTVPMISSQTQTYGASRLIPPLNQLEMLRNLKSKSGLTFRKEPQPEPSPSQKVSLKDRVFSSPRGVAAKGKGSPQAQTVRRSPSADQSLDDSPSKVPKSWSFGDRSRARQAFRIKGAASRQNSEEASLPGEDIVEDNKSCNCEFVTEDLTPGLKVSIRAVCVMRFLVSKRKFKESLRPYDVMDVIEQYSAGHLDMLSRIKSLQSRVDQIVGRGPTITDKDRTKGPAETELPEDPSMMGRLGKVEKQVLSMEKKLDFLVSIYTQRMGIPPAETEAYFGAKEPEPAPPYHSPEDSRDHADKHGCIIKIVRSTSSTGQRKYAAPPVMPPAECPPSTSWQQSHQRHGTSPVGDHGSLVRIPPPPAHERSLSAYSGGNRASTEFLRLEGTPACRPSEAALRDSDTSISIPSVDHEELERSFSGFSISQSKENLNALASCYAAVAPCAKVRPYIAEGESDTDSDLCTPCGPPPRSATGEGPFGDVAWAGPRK
KCNQ2 pot = potentiators of rat KCNQ2 potassium channel; O88943; CHO-K1 KCNQ2, FluxOR thallium flux fluorescence; hits give high values; B-score at 10 µM; hit rate 0.54% among 310,000; AID 2239;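 active = fluorescence ratio B-score at least 3 SD of library B-scores, with initial fluorescence B-score within 3 of them, cut at about 5.3 in these data; same plate scores as AID 2156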;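 note: B-score of peak minus minimum over baseline fluorescence ratio after K+ and Tl+ stimulus; positive B-score means potentiation of KCNQ2 with more thallium influx and brighter signal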
KCNQ2 inh conf = rat KCNQ2 channel inhibition, confirmatory screen | shares compounds with KCNQ2 inh | KCNQ2-expressing cells, thallium flux; hits give low values | hit rate 57% among 1,000 | activity change, negative = inhibition, % at 10 µM | AID 493025;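 note: 0% = vehicle wells and values are ratio percent relative to vehicle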
KCNQ1 spec = human KCNQ1 activity in KCNQ2 inhibitor specificity screen | shares compounds with KCNQ2 inh | KCNQ1-expressing cells, FluxOR thallium flux fluorescence; hits give low values | activity change, negative = inhibition, % at 10 µM | hit rate 15% among 1,000 | AID 493026;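 active = activity change at least 3 SD of negative controls below their mean in both duplicate wells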;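 note: CHO cells stably transfected with KCNQ1 and depolarized by potassium stimulus; peak minus minimum fluorescence over baseline after thallium addition; 0% = vehicle negative control and -100% = blank without thallium stimulus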
CHO Tl ctr = KCNQ2 inhibitor counter-screen hit in parental CHO cells | shares compounds with KCNQ2 inh | thallium flux counter-screen; hits give low values | activity change, % at 10 µM | hit rate 14% among 1,000 | AID 493029;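 note: 0% = vehicle negative controls with stimulus buffer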
KCNQ2 patch conf = blocks rat KCNQ2 current in automated patch clamp | calls only at 10 µM | KCNQ2-expressing cells | shares compounds with KCNQ2 inh | hit rate 49% among 550
* marks the source's active call; other numbers are inactive results; i = inactive; / = not tested or not shown; + = active, no number. Unless noted, the rule behind the calls is not given here.

SMILES	KCNQ2 inh	KCNQ2 pot	KCNQ2 inh conf	KCNQ1 spec	CHO Tl ctr	others
COc1ccc(C2CCCN2C(=S)Nc2cccc(C)c2C)cc1OC (configuration not stated)	i	2.51	/	/	/
O=C(c1ccco1)N(CCC(c1ccccc1)c1ccco1)Cc1ccccc1 (configuration not stated)	-7.66*	-7.66	-26.5%*	i	i	KCNQ2 patch conf=+
C1=C(CCNCC2CC2)CCCC1	i	1.18	/	/	/
O=C(CCc1ccccc1)N1CCN(S(=O)(=O)c2cccs2)CC1	i	1.54	/	/	/
O=C(NC1c2ccccc2-c2ccccc21)N1CCCCC1	-6.76*	-6.76	-25.0%*	i	i	KCNQ2 patch conf=+
C=CCN(c1ccccc1)S(=O)(=O)c1cccc(C(=O)OCC(=O)NCCOC)c1	i	1.29	/	/	/
CC1=CC(C)(C)N(C(=O)CSc2nnc(N)s2)c2cc(C)c(C)cc21	i	1.01	/	/	/
O=C(NC(=S)Nc1cccnc1)c1ccccc1	i	0.03	/	/	/
Cc1cccc(NC(=O)c2ccccc2OCC(=O)c2ccccc2)c1	-8.23*	-8.23	i	i	i
CC1(C)CC(=O)C2=C(C1)OC(N)=C(C#N)C2C1CC=CCC1 (configuration not stated)	i	0.55	/	/	/
COCCCNC(=O)CN(c1ccc(F)cc1)S(=O)(=O)c1ccc2c(c1)OCCO2	i	/	/	/	/
COc1cccc(/C=N/NC(=O)CSc2ccccc2C)c1OC	i	/	/	/	/
CO/N=C/c1ccc(Sc2ccc(C)cc2)c([N+](=O)[O-])c1	i	0.8	/	/	/
Cc1ncc([N+](=O)[O-])n1CC(=O)Nc1cc(Cl)ccc1Cl	i	1.78	/	/	/
COc1ccc(OCc2nn[nH]n2)cc1	i	/	/	/	/
Cc1ccnc(N/C=C(/NC(=O)c2ccccc2)C(=O)N/N=C\c2ccc(Cl)cc2)n1	i	0.19	/	/	/
CN(C(=O)c1nn(C)c2c1CSc1ccccc1-2)c1ccccc1Cl	-6.74*	-6.74	-37.0%*	-40.5%*	-33.5%*	KCNQ2 patch conf=i
COCC(C)NC(C(=O)Nc1ccc(C)c(Cl)c1)c1ccccc1 (configuration not stated)	-6.77*	-6.77	i	i	i
CCc1c(C)sc(NC(=O)Cc2ccccc2C)c1C(=O)N1CCOCC1	i	/	/	/	/
Cc1ccc(CNC(=O)C2CCC(=O)N(CC3CCCCC3)C2)o1 (configuration not stated)	i	/	/	/	/
O=C(CCN1CCc2ccccc2C1)c1ccc2c(c1)OCCO2	-8.33*	-8.33	-15.5%*	i	i	KCNQ2 patch conf=+
CCOc1ccc(CC(=O)C2=C(N3CCOCC3)CC(C)(C)CC2=O)cc1OCC	i	/	/	/	/
Oc1ccccc1OCc1nc2ccccc2s1	i	/	/	/	/
CC(NC(=O)c1c(F)cccc1Cl)c1ccc(-n2ccnc2)cc1 (configuration not stated)	i	/	/	/	/
CN1CCN(C2Cc3ccccc3Sc3cc(C(F)(F)F)ccc32)CC1 (configuration not stated)	-7.38*	-7.38	-39.0%*	-38.0%*	-30.0%*	KCNQ2 patch conf=i
SMILES	KCNQ2 inh	KCNQ2 pot	KCNQ2 inh conf	KCNQ1 spec	CHO Tl ctr	others
CC(=O)N(CCC(c1ccco1)C(C)C)Cc1ccc(Cl)cc1 (configuration not stated)	i	/	/	/	/
Cc1ccc(NC(=O)N(Cc2nc3ccccc3c(=O)[nH]2)Cc2cccs2)cc1	i	/	/	/	/
O=C(NNC(=O)c1cc(-c2cccnc2)nc2ccccc12)Nc1ccc(Cl)cc1	-9.76*	-9.76	-27.0%*	i	i	KCNQ2 patch conf=i
COC(=O)NN1C(=O)C(c2ccccc2)=C(c2ccc(Cl)cc2)C1=O	-8.78*	-8.78	i	i	i
CCCCn1cnc2c(c(-c3ccccc3)c(-c3ccccc3)n2Cc2ccco2)c1=N	-7.64*	-7.64	-27.0%*	i	i	KCNQ2 patch conf=i
CC1CN(C2=NC(=O)/C(=C/c3ccncc3)S2)CC(C)O1 (configuration not stated)	i	/	/	/	/
COc1cc(OC)cc(C(=O)n2cnnc2N)c1	i	/	/	/	/
CN(C(=O)Nc1ccccc1)C1CCCc2ccccc21 (configuration not stated)	i	/	/	/	/
NS(=O)(=O)c1ccc(NC(=S)Nc2ccn(Cc3cccc4ccccc34)n2)cc1	i	/	/	/	/
O=C(CCn1c(=O)[nH]c2ccsc2c1=O)N(CCc1ccccc1)Cc1ccccc1	-7.42*	-7.42	-25.5%*	i	i	KCNQ2 patch conf=+

Screens from PubChem BioAssay.
